This is an account of results in PubChem BioAssay.

Activity calls are given as the source filed them. Cut-off read from the data, not from the text of the source: active = inhibition above about 33%; inactive = the rest.

Usually inhibition stands for the change of the read-out against control, counted positive when it falls.

The nature of the experiment: compounds suppressing VP16-driven luciferase signal – cell-based, luminescence, high throughput, counter-screen for LRH-1 inverse agonist project (AID 651615). The following applies: Gal4-VP16 luciferase reporter cells, at 3.6 µM, hits give high values.
On to `COc1ccc(-n2c(SCC(=O)NCc3ccco3)nc3sc4c(c3c2=O)CCN(C)C4)cc1`, for which the inhibition is -5.24% (inactive).
For the molecule `COc1ccc(NC(=O)Cn2nnc(C(=O)Nc3ccccc3C)c2N)cc1`, the inhibition was 9.36% (inactive).
Then `Cc1cccc(C(=O)N[C@H](C(=O)Nc2ncc(C)s2)C(C)C)c1`, with 8.22% (inactive); and `Cc1ccc(N2CC(C(=O)Nc3nc4ccc(S(C)(=O)=O)cc4s3)CC2=O)cc1` (stereo not given), with -0.21% (inactive); and `CC(=O)c1ccc(OC(C)C(=O)OCC(=O)NCCc2ccccc2)cc1` (stereo not given), with 7.05% (inactive).
Then `CC(=O)C(C(C)=O)c1c(Cl)c(O)c(O)c2c(C(=O)c3ccccc3)coc12`, with 90.2% (active).
Take `O=C(CN1C(=O)NC2(CCCCCC2)C1=O)Nc1ccc([N+](=O)[O-])cc1`: the inhibition is 9.06% (inactive).
Turning to `CCOC(=O)c1cccc(C2=CC(=O)CC(C)(C)C2)c1`, the inhibition is -12% (inactive).
Then `OCC1OC(n2cnc3c(/C=C(\O)c4ccccc4)ncnc32)C(O)C1O` (stereo not given), with -27.3% (inactive).
As to `COc1cccc(C=Nc2ccc3c(c2)OCCO3)c1O`, the inhibition was -25.9% (inactive).
Consider `COc1ccc(S(=O)(=O)Nc2ccc(CC#N)cc2)cc1`, for which the inhibition was -0.34% (inactive).
On to `COc1cccc(C(C)(O)c2nc(-c3cccc(C#N)c3)cs2)c1` (stereo not given), for which the inhibition is 22.6% (inactive).
`Cc1ccc(C)c(NC(=O)CSc2nc3c(oc4ccccc43)c(=O)n2-c2ccccc2)c1`: the inhibition is -9.48% (inactive).
In the case of `Cc1cc(C)c2nc(NC(=O)c3ccc([N+](=O)[O-])o3)sc2c1`, the inhibition is -14.5% (inactive).
For `O=C(CSc1ncn[nH]1)Nc1ccc(Cl)c(Cl)c1`, the inhibition is 20.6% (inactive).
For `O=C1CC(c2cccc([N+](=O)[O-])c2)c2ccc3ccccc3c2N1` (stereo not given), the inhibition was 9.31% (inactive).
As to `COC(=O)Cc1sc(-c2ccccn2)nc1-c1ccccc1`, the inhibition is -7.62% (inactive).
As to `COc1cc(OC)cc(C(=O)N[C@H](C(=O)OCC(=O)Nc2ccc3c(c2)OCO3)C(C)C)c1`, the inhibition was -4.48% (inactive).
For `O=C(Nc1ccc(Oc2ccccc2)cc1)c1csc([C@H]2C[C@H](O)[C@@H](CO)O2)n1`, the inhibition was 54.4% (active).
With `COc1ccc(NC(=O)C2=CC(c3ccc(OC)c(OC)c3)=NS(=O)(=O)N2C)cc1`, the inhibition is 18.4% (inactive).
Take `Cc1ccc2c(c1)Oc1ccc(NC(=O)CCl)cc1C(=O)N2`: the inhibition was 16.8% (inactive).
Then `CC(C)(Oc1ccc(Cl)cc1)C(=O)OCC(=O)NCCc1ccccc1`, with 4.06% (inactive).
`O=C(CSC1=NC2(CCCCCC2)N=C1c1ccccc1)Nc1ccc2c(c1)OCCO2`: the inhibition was 12.7% (inactive).
On to `Cc1cc(C)c(C(N)=O)c(Nc2cccc3ccccc23)n1`, for which the inhibition is -17.9% (inactive).
In the case of `COc1ccc2c(c1)C1C=CCC1C(c1cc3c(cc1Br)OCO3)N2` (stereo not given), the inhibition was -14.3% (inactive).
`CC1=C(n2nnc([N+](=O)[O-])n2)C(c2cccnc2)C(C#N)=C(N)O1` (stereo not given): the inhibition was -0.44% (inactive).
Turning to `CCCN(CC(=O)Nc1ccccc1C)CC(=O)Nc1ccc(Br)cc1F`, the inhibition is 1.69% (inactive).
As to `CC(=O)Nc1cc(-c2ccccc2N(C)C)cn2c(-c3ccc(S(C)(=O)=O)cc3)cnc12`, the inhibition is -14.6% (inactive).
Turning to `CCCc1nc2cc(C)c(Br)c(C)n2c1Cc1ccc(OC)cc1C`, the inhibition was 5.35% (inactive).
Take `CCc1cc(=O)oc2c(C)c(OCC(=O)NC3CC(C)(C)NC(C)(C)C3)ccc12`: the inhibition is 3.79% (inactive).
Regarding `Cc1c(Cl)cccc1NC(=O)CSc1nnc(C)n1CC1CCCO1` (stereo not given), the inhibition is -6.95% (inactive).
Regarding `Cc1nnsc1S(=O)c1ccc(Br)cc1` (stereo not given), the inhibition was 3.37% (inactive).
Then `COc1ccc(CN(C)C(=O)CCl)cc1`, with -5.19% (inactive).
For `CCc1nc(SCC(=O)N2CCc3cc(OC)c(OC)cc3C2)c(C#N)cc1C`, the inhibition was 1.24% (inactive).
Regarding `Cc1cc(C)c2nc(-c3cccnc3)cc(C(=O)NC(C)c3cnn(C)c3C)c2c1` (stereo not given), the inhibition is -13.5% (inactive).
On to `COc1ccc(CCNC(=O)CSc2nc(O)c(CCC(C)C)c(=O)[nH]2)cc1OC`, for which the inhibition was -12.8% (inactive).
As for `CS(=O)(=O)N1CCCC(c2nc(-c3ccc(S(=O)(=O)NCc4ccccc4)cc3)no2)C1` (stereo not given), the inhibition was 37.8% (active).
For `Cc1ccc(NC(=O)CSc2nsc(SCC(=O)Nc3ccc(C)cc3C)c2C#N)c(C)c1`, the inhibition was -0.96% (inactive).
As for `CCOC(=O)c1cc2sccc2n1CC(=O)Nc1ccc2c(c1)OCCO2`, the inhibition was -2.96% (inactive).
Consider `COc1ccc(NC(=O)CSc2nc3nc(C)cc(C)c3c(=O)[nH]2)cc1`, for which the inhibition was -2.26% (inactive).
